About 83,000 compounds went through this panel and 20% of them were active in at least one assay; those are over-represented in the sample as a whole.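 Results are percent growth after 48 hours of single-concentration exposure. 100 means growth as in untreated cells, lower positive values show inhibition; negative values down to -100 show cell death.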 Calls of active or inactive are those of the source. The calls were made as follows: active = growth percent below 10; inactive = the rest.
How the values were obtained:
Assay in all cases: NCI-60 one-dose screen, 48 h (100 = growth as untreated, 0 = no growth, -100 = all killed)
Conditions in all cases: 10 µM
[1] = system: NCI-H226 lung
[2] = system: NCI-H322M lung
[3] = system: HOP-62 NSCLC
[4] = system: NCI-H460 lung
[5] = system: NCI-H522 lung
[6] = system: A549/ATCC NSCLC
[7] = system: 786-0 renal
[8] = system: COLO 205 colon
[9] = system: DU-145 prostate
[10] = system: K-562 leukemia
[11] = system: MALME-3M melanoma
[12] = system: MDA-MB-231 breast
[13] = system: RXF 393 renal
[14] = system: SF-268 CNS
[15] = system: SF-295 CNS
[16] = system: SF-539 CNS
[17] = system: UACC-257 melanoma
[18] = system: M14 melanoma
[19] = system: HOP-92 NSCLC

Measured: growth

O=C(CCl)N1CCN(C/C=C/c2ccccc2)CC1
inactive: [1] 79.8% | [2] 109% | [3] 97.2% | [4] 98.1% | [6] 108% | [7] 101% | [8] 108% | [9] 110% | [10] 88.1% | [11] 83% | [12] 100% | [13] 86.4% | [14] 87.7% | [15] 105% | [16] 104% | [17] 85.8% | [18] 90.1%
active: [5] -80.4%

N=c1c(C(=O)OCc2ccccc2)ncc(CCl)n1O
active: [5] -43.4%
inactive: [1] 92.9% | [2] 98.6% | [3] 95.7% | [4] 99.4% | [19] 97.3% | [6] 101% | [7] 81.6% | [8] 116% | [9] 102% | [10] 109% | [11] 113% | [12] 95.8% | [13] 94.9% | [14] 94.9% | [15] 124% | [16] 104% | [17] 81.8% | [18] 94.1%

CSc1[nH]c(=O)ncc1F
inactive: [1] 99.7% | [2] 97.8% | [3] 109% | [4] 106% | [19] 116% | [5] 100% | [6] 93.3% | [7] 104% | [8] 110% | [9] 106% | [10] 111% | [11] 97.8% | [13] 105% | [15] 97.4% | [16] 95.7% | [17] 72.8% | [18] 103%

C=CC[N+](C)(C)C
active: [15] -10.9%
inactive: [1] 93.6% | [2] 108% | [3] 107% | [4] 104% | [19] 86% | [6] 100% | [7] 102% | [8] 120% | [9] 120% | [10] 102% | [11] 98.8% | [12] 108% | [13] 100% | [14] 112% | [16] 98.1% | [17] 101% | [18] 107%

COC1=CC(=O)c2nc(Cl)ccc2C1=O
active: [19] -18.4% | [5] -51.2% | [10] 0.0099% | [12] -25.5% | [13] -53.9% | [17] -30.9% | [18] -5.38%
inactive: [1] 26.6% | [2] 106% | [3] 89.4% | [4] 115% | [6] 98.3% | [7] 72.4% | [8] 102% | [9] 63% | [11] 130% | [14] 63.6% | [15] 115% | [16] 88.3%

COc1cccc(/C=N/NC(=S)NC2CC3CCC2C3)c1O (stereo not drawn)
active: [4] 3.68%
inactive: [2] 62.2% | [3] 39.6% | [19] 55.5% | [5] 64.7% | [6] 43.9% | [7] 86.3% | [8] 105% | [9] 56.6% | [10] 39.3% | [11] 35.9% | [12] 55.4% | [13] 51.5% | [14] 63.3% | [15] 15.9% | [16] 69.8% | [17] 73.6% | [18] 55.7%

CCOc1ccc(Br)cc1/C=N\N=C\c1cc(Br)ccc1OCC
inactive: [1] 97.6% | [3] 108% | [4] 103% | [19] 92.2% | [5] 104% | [6] 104% | [7] 105% | [8] 119% | [9] 102% | [10] 95.3% | [11] 105% | [12] 108% | [13] 145% | [14] 97.6% | [15] 100% | [16] 101% | [17] 92.7% | [18] 98.6%

CCOC(=O)c1ccc(Nc2sc(C(=O)c3cccc([N+](=O)[O-])c3)c(N)c2C#N)cc1
active: [4] 4.75% | [5] 5.23% | [15] -44.3% | [16] 1.59%
inactive: [1] 41% | [3] 27.3% | [19] 43% | [6] 48.3% | [7] 24.7% | [9] 29.2% | [10] 16.1% | [12] 45.9% | [13] 15.8% | [14] 44.4% | [17] 17.4% | [18] 24%

COc1cc([C@@H]2c3cc4c(cc3[C@H](O)[C@H]3COC(=O)[C@H]23)OCO4)cc(OC)c1OC
inactive: [19] 11.3% | [6] 14.2% | [7] 12.4% | [11] 54.2% | [12] 10.1% | [13] 41% | [14] 27.3% | [17] 53.2%
active: [1] -9.84% | [4] 9.21% | [8] -57.8% | [9] -23.9% | [15] -14.1% | [16] 5.77% | [18] 6.41%
